Test results published in PubChem BioAssay (Tox21).
Values joined by “and” are separate entries in the source; they are usually repeats but may differ in a detail not shown here. Equal entries are not always repeated. A structure can be active in one record and inactive in another. Active and inactive are the calls of the source. Entries that show only a call come without a potency. Unless noted, calls follow the shape of the dose curve; as a rule, active = well fitted curve in the direction sought with a large enough effect in the repeat runs; inconclusive = weak or mixed curves; inactive = no such curve, though single readings can be large; an effect the other way counts as inactive or inconclusive.

What was measured:
[1] = qHTS assay to identify small molecule antagonists of the estrogen receptor alpha (ER-alpha) signaling pathway - cell viability counter screen (AID 743074; calls by dose curve;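 also: HEK293 cells carrying ER-alpha-UAS-bla reporter stimulated with 17beta-estradiol; nearly all actives have a fitted effect of over 45% in size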)
[2] = qHTS assay to identify small molecule antagonists of the estrogen receptor alpha (ER-alpha) signaling pathway using the BG1 cell line - cell viability counter screen (AID 743081);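 also: compound given together with 17beta-estradiol as the ER stimulus; nearly all actives have a fitted effect of over 45% in size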; also: potency is read from the fitted curve at half-maximal effect
[3] = target: Aromatase (Homo sapiens) (UniProt P11511); experiment: qHTS assay to identify aromatase inhibitors (AID 743083); also: nearly all actives have a fitted effect of over 55% in size; also: potency is read from the fitted curve at half-maximal effect
[4] = qHTS assay to identify aromatase inhibitors - cell viability counter screen (AID 743084);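 also: cells stimulated with testosterone during compound exposure; nearly all actives have a fitted effect of over 55% in size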; also: potency is read from the fitted curve at half-maximal effect
[5] = target: Aryl hydrocarbon receptor (Homo sapiens) (UniProt P35869); experiment: qHTS assay to identify small molecule that activate the aryl hydrocarbon receptor (AhR) signaling pathway (AID 743085); also: nearly all actives have a fitted effect of over 15% in size; also: potency is read from the fitted curve at half-maximal effect;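 as to activation: HG2L7.5c1 human HepG2 liver cells with stably integrated DRE-driven firefly reporter; series mostly up to about 70 µM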
Method in brief: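 Measured in HG2L7.5c1 cells: CellTiter-Fluor signal (30 min incubation, 37C) for viability, then luciferase luminescence (30 min, room temperature). Compound contact time was 24 h at 37C, following a 5 h pre-incubation.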

[6] = qHTS assay to identify small molecule that activate the aryl hydrocarbon receptor (AhR) signaling pathway - cell viability counter screen (AID 743086); also: nearly all actives have a fitted effect of over 45% in size; also: potency is read from the fitted curve at half-maximal effect
Method in brief: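 Cytotoxicity counter screen: CellTiter-Fluor signal (30 min, 37 C) in 4000 HepG2 cells/well carrying the DRE-luciferase reporter, following 24 h compound exposure at 37 C.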

[7] = target: Peroxisome proliferator-activated receptor gamma (Homo sapiens) (UniProt P37231); experiment: qHTS assay to identify small molecule agonists of the peroxisome proliferator-activated receptor gamma (PPARg) signaling pathway (AID 743094; active = well fitted activation curve with a large enough effect in the signal ratio in the repeat runs, not every such curve was filed as active; inconclusive = weak or mixed curves, or effect the other way; inactive = no such curve, though single readings can be large or run the other way; the % refers to the signal ratio)
Method in brief: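 Compounds dissolved in DMSO were added to PPARg UAS-bla HEK293H cells for 17 h at 37C, and reporter expression was quantified by fluorescence intensity after 1 h with LiveBLAzer B/G FRET substrate.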

[8] = qHTS assay to identify small molecule antagonists of the peroxisome proliferator-activated receptor gamma (PPARg) signaling pathway - cell viability counter screen (AID 743194); also: nearly all actives have a fitted effect of over 55% in size; also: potency is read from the fitted curve at half-maximal effect
Method in brief: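 Viability was measured as CellTiter-Glo luminescence in GeneBLAzer PPARg UAS-bla HEK293H cells. These cells had been exposed 17 h at 37 C to compounds together with rosiglitazone at 50 nM final, with the beta-lactamase readout taken in the same wells.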

[9] = qHTS assay for small molecule agonists of the antioxidant response element (ARE) signaling pathway (AID 743202; active = well fitted activation curve with a large enough effect in the signal ratio in the repeat runs, not every such curve was filed as active; inconclusive = weak or mixed curves, or effect the other way; inactive = no such curve, though single readings can be large or run the other way; the % refers to the signal ratio; also: potency is read from the fitted curve at half-maximal effect)
Method in brief: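 Quantitative high-throughput format in HepG2 cells bearing an integrated ARE-beta-lactamase reporter. Compound exposure lasted 16 h at 37 C, and fluorescence was read 2 h after adding LiveBLAzer B/G substrate at room temperature.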

[10] = qHTS assay for small molecule agonists of the antioxidant response element (ARE) signaling pathway - cell viability counter screen (AID 743203; calls by dose curve; also: nearly all actives have a fitted effect of over 55% in size; also: potency is read from the fitted curve at half-maximal effect)
Method in brief: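 Following 16 hrs of compound treatment at 37C, HepG2 cells with an ARE-controlled beta-lactamase gene were lysed with CellTiter-Glo. Luminescence was read after 30 min at room temperature.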

[11] = qHTS assay for small molecule activators of the heat shock response signaling pathway - cell viability counter screen (AID 743209); also: nearly all actives have a fitted effect of over 50% in size; also: potency is read from the fitted curve at half-maximal effect
Method in brief: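 Readout: CellTiter-Glo luminescence, 30 min at room temperature. System: HSE-bla HeLa cells, 1500/well, plated overnight. Treatment: compounds in DMSO, 5 h at 37 C.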

[12] = qHTS assay for small molecule activators of the heat shock response signaling pathway (AID 743210; active = well fitted activation curve with a large enough effect in the signal ratio in the repeat runs, with a control signal flat, not every such curve was filed as active; inconclusive = weak or mixed curves; the % refers to the signal ratio;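 also: HeLa cells with beta-lactamase reporter driven by heat shock elements; series mostly up to about 63 µM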)
Method in brief: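 HeLa HSE-bla cells, overnight plating; cpd in DMSO 5 h, 37 C; LiveBLAzer B/G FRET substrate 2.5 h RT; fluorescence intensity read.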

[13] = qHTS assay to identify small molecule agonists of the peroxisome proliferator-activated receptor delta (PPARd) signaling pathway - cell viability counter screen (AID 743211); also: nearly all actives have a fitted effect of over 55% in size; also: potency is read from the fitted curve at half-maximal effect
Method in brief: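 Following 5 h plating at 37 C and 5% CO2, PPARd UAS-bla HEK293H cells took up test compounds for 17 h. Viability was quantified by luminescence 30 min after CellTiter-Glo addition at room temperature.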

[14] = target: Estrogen receptor (Homo sapiens) (UniProt P03372); experiment: qHTS assay to identify small molecule antagonists of the estrogen receptor alpha (ER-alpha) signaling pathway (AID 743069; active = well fitted curve in the direction sought with a large enough effect in the signal ratio in the repeat runs, not every such curve was filed as active; inconclusive = weak or mixed curves, or effect the other way; inactive = no such curve, though single readings can be large or run the other way; the % refers to the signal ratio; also: potency is read from the fitted curve at half-maximal effect)
Method in brief: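 ER-alpha-UAS-bla GripTite HEK293 line; 2% charcoal-stripped FBS overnight; plated, 4 hr 37C/5% CO2; cpd in DMSO + 17beta-estradiol, 18 hr 37C; LiveBLAzer B/G FRET substrate 2 hr RT; fluorescence intensity.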

[15] = target: Estrogen receptor (Homo sapiens) (UniProt P03372); experiment: qHTS assay to identify small molecule agonists of the estrogen receptor alpha (ER-alpha) signaling pathway (AID 743075; calls by dose curve;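 also: HEK293 GripTite cells with ER-alpha and UAS-driven beta-lactamase reporter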; also: potency is read from the fitted curve at half-maximal effect)
[16] = target: Estrogen receptor (Homo sapiens) (UniProt P03372); experiment: qHTS assay to identify small molecule agonists of the estrogen receptor alpha (ER-alpha) signaling pathway using the BG1 cell line (AID 743079); also: nearly all actives have a fitted effect of over 20% in size; also: potency is read from the fitted curve at half-maximal effect
[17] = qHTS assay to identify small molecule antagonists of the estrogen receptor alpha (ER-alpha) signaling pathway using the BG1 cell line (AID 743080; calls by dose curve; also: nearly all actives have a fitted effect of over 25% in size; also: potency is read from the fitted curve at half-maximal effect)
Method in brief: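 Antagonist mode: compounds in DMSO were pinned onto BG1-Luc-4E2 cells alongside 17beta-estradiol agonist, incubated 21.5 h, and ERE-driven luciferase measured with ONE-Glo. Cytotoxicity was multiplexed using CellTiter-Fluor fluorescence.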

[18] = test system: thyroid hormone receptor (rat, GH3 cells); experiment: qHTS assay to identify small molecule agonists of the thyroid receptor (TR) signaling pathway (AID 743066; calls by dose curve)
[19] = qHTS assay to identify small molecule antagonists of the thyroid receptor (TR) signaling pathway (AID 743065)
Method in brief: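 Antagonism measured as loss of luciferase signal in GH3 cells stably carrying a TRE-luciferase reporter, co-treated with compound and T3 (1 nM final) for 23.5 h at 37 C. Viability was read in the same well by CellTiter-Fluor.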

Sequence of Aromatase (Homo sapiens) (P11511 whole entry, looked up): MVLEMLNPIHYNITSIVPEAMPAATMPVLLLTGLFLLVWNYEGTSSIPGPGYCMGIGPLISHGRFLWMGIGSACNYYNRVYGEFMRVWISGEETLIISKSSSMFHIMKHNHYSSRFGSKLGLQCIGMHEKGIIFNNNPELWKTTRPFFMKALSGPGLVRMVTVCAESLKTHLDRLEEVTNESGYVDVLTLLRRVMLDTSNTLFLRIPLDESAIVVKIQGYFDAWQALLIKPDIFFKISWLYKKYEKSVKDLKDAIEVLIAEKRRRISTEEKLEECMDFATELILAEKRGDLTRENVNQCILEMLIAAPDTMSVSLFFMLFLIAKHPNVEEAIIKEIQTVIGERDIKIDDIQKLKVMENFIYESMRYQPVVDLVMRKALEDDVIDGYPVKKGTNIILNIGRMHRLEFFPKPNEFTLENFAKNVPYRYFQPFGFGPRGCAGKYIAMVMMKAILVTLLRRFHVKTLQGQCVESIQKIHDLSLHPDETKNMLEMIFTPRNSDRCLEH
Sequence of Aryl hydrocarbon receptor (Homo sapiens) (P35869 whole entry, looked up): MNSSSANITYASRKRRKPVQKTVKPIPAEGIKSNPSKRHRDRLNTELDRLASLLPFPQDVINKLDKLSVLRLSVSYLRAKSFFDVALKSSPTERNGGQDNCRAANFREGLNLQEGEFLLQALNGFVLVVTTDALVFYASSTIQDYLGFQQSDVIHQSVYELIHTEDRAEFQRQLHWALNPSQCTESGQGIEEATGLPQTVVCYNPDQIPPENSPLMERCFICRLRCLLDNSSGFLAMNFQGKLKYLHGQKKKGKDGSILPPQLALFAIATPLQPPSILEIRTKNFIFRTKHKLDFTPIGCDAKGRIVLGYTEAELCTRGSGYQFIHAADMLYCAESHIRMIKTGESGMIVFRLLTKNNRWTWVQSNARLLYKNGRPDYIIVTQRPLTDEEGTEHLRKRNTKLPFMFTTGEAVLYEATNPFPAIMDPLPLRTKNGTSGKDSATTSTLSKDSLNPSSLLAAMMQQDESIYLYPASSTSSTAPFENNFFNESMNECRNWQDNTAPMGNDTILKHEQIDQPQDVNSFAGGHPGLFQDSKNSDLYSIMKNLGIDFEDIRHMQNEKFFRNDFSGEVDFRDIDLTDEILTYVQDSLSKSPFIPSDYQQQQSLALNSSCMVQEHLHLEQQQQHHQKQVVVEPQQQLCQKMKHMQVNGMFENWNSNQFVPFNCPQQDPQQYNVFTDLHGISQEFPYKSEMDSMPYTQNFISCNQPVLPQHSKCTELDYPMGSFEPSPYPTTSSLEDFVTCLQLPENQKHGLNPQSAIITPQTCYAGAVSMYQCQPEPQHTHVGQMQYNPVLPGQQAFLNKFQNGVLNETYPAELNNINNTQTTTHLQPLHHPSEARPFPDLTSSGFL
Sequence of Estrogen receptor (Homo sapiens) (P03372 whole entry, looked up): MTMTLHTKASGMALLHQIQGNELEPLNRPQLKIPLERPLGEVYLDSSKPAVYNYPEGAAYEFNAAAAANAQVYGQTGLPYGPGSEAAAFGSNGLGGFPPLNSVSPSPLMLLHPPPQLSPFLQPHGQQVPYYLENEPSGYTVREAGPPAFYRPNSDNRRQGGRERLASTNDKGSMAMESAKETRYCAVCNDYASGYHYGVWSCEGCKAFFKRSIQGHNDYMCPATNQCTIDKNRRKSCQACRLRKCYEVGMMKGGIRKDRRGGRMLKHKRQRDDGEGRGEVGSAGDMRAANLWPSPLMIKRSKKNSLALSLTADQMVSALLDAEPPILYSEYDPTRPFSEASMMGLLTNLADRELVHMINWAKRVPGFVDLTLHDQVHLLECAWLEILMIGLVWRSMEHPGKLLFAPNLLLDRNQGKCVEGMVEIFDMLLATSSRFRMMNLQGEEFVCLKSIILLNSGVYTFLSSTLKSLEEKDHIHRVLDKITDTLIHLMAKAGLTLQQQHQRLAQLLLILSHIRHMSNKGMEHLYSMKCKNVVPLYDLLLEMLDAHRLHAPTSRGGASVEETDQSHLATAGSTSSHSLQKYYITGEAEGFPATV
Sequence of Peroxisome proliferator-activated receptor gamma (Homo sapiens) (P37231 whole entry, looked up): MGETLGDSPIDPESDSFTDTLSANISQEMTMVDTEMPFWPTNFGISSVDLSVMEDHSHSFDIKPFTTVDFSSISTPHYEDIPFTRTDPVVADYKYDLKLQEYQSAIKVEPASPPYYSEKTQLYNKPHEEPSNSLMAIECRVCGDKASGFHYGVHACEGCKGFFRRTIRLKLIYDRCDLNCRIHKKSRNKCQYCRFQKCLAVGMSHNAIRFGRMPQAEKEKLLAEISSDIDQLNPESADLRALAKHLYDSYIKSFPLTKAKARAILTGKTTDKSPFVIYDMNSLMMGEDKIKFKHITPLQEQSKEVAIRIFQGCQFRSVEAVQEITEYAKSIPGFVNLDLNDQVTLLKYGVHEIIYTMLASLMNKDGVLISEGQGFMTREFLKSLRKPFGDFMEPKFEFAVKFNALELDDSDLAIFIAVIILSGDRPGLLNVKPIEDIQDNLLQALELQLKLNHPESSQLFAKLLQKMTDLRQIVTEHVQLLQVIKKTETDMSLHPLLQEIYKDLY

Compound	Potency [1]	Potency [2]	Potency [3]	Potency [4]	Potency [5]	Potency [6]	Potency [7]	Potency [8]	Potency [9]	Potency [10]	Potency [11]	Potency [12]	Potency [13]	Potency [14]	Potency [15]	Potency [16]	Potency [17]	Potency [18]	Potency [19]
CCCC(=O)O	inactive	inactive	inactive	inactive	inactive	inactive	inactive	inactive	inactive	inactive	inactive	inactive	inactive						
C=C(C)C1CC=C(C)CC1 (stereo not drawn)	inactive	inactive	inactive	inactive	inactive	inactive		inactive	inactive	inactive	inactive	inactive		inactive	inactive	inactive	inactive		
C#C[C@]1(O)CC[C@H]2[C@@H]3CCc4cc(OC)ccc4[C@H]3CC[C@@]21C	inactive	inactive		inactive	inactive	inactive	inactive	inactive		inactive	inactive				19 nM [inconclusive] (active) and 30.9 nM [inconclusive] (active)	1.5 nM (active) and 0.8 nM (active)	inactive	inactive	
COc1cccc2c1C(=O)c1c(O)c3c(c(O)c1C2=O)C[C@@](O)(C(=O)CO)C[C@@H]3O[C@H]1C[C@H](N)[C@H](O)[C@H](C)O1	inactive	inactive and 27.3 µM (active)	inactive and 6.68 µM (active) and 1.72 µM (active)	inactive and 13.3 µM (active) and 12.2 µM (active)	inactive	inactive and 3.85 µM (active)	inactive	inactive	0.266 µM (active)	13.7 µM (active) and 5.31 µM (active)			inactive	inactive and 6.01 µM [inconclusive] (active) and 3.46 µM [inconclusive] (active)	inactive and 2.68 µM [inconclusive] (active) and 15.5 µM [inconclusive] (active)	inactive	inactive	inactive	
CC(C)CC(C)(O)C#CC(C)(O)CC(C)C (stereo not drawn)	inactive	inactive		inactive	inactive	inactive		inactive	inactive	inactive	inactive	inactive						inactive	inactive
Brc1cc(Oc2cc(Br)c(Br)c(Br)c2Br)c(Br)c(Br)c1Br	inactive	inactive	inactive	inactive	inactive	inactive	inactive	inactive		inactive	inactive		inactive					inactive	
Cn1cnc([N+](=O)[O-])c1Sc1ncnc2nc[nH]c12	inactive	inactive	inactive	inactive	inactive and 19.2 µM (active)		inactive	inactive	8.41 µM (active)	382 nM (active)	inactive			inactive	inactive	inactive		inactive	
C[C@]12CC[C@H]3[C@@H](CCC4=CC(=O)CC[C@@]43C)[C@@H]1CC[C@@H]2C(=O)CO	inactive	inactive	inactive	inactive	inactive	inactive	inactive	inactive		inactive	inactive	inactive	inactive		inactive	7.7 µM (active)	inactive	inactive	
O=C(Nc1ccc([N+](=O)[O-])cc1Cl)c1cc(Cl)ccc1O		inactive	inactive and 1.93 µM (active)	inactive	0.211 µM (active)	inactive		123 nM (active) and 461 nM (active)	inactive		0.309 µM (active)		219 nM (active) and 259 nM (active)	inactive	inactive		0.841 µM (active)		
CCCCCCCCCCCO	inactive	inactive	inactive and 27.3 µM (active)	inactive and 27.3 µM (active)	inactive	inactive	inactive	inactive	inactive	inactive and 61.1 µM (active)	inactive and 43.6 µM (active)			inactive	inactive	inactive	inactive	inactive	
COc1ccc(OC)c(C(O)CNC(=O)CN)c1 (stereo not drawn)	inactive	inactive	inactive	inactive	inactive	inactive	inactive	inactive	inactive	inactive	inactive	inactive	inactive	inactive	inactive	inactive	inactive		
CN(C)C(=N)N=C(N)N	inactive	inactive		inactive		inactive		inactive	inactive	inactive	inactive		inactive					inactive	inactive
O=C=Nc1ccc(Cc2ccc(N=C=O)cc2)cc1	inactive	inactive				inactive		inactive		inactive	inactive	inactive						inactive	inactive
CCCCc1oc2ccccc2c1C(=O)c1cc(I)c(OCCN(CC)CC)c(I)c1		inactive	inactive and 43.6 µM (active)	inactive and 43.6 µM (active)		inactive		13.9 µM (active)		34600 nM (active)	inactive		22.1 µM (active) and 16.8 µM (active)	inactive	inactive	inactive	inactive		
